Measurements taken from PubChem BioAssay (Tox21).
Results filed as inconclusive are left out. A number with no mark means an inactive call. Calls follow the shape of the dose curve; as a rule, active = well fitted activation curve with a large enough effect in the repeat runs; inconclusive = weak or mixed curves; inactive = flat fitted curve, though single readings scatter.

assay: A CellTox Green Cytotoxicity Assay to monitor cytotoxicity in HepG2 cells - 8 hour (AID 1224890); settings: CellTox Green fluorescence; series mostly up to 76.8 µM; cytotoxicity increase: at the top concentration; also: nearly all actives have a fitted effect of over 45% in size
Text: National Center for Advancing Translational Sciences [NCATS]
NIH Chemical Genomics Center [NCGC]
U.S. Environmental Protection Agency [EPA]
National Institutes of Environmental Health Sciences [NIEHS]
National Toxicology Program [NTP]
Cell-based models are critical for drug discovery. Determining the natural cytotoxic effects resulting from test compounds is an essential research activity. A CellTox Green Cytotoxicity Assay to monitor cytotoxicity in real time of continues cell culture during 40 hours of the compound treatment was used to screen Tox21 10K library compounds in HepG2 cells. CellTox Green Cytotoxicity Assay is a nonlytic, homogeneous, biofluorescent method to measure cytotoxicity in cell culture after experimental manipulation. The assay system uses a proprietary asymmetric cyanine dye that is excluded from viable cells but preferentially stains the dead cell's DNA. […] Viable cells produce no appreciable increases in fluorescence. Therefore, the fluorescence signal produced by the binding interaction with dead cell DNA is proportional to cytotoxicity.
The mixture of HepG2 cell suspension and reagents were dispensed at 600cells/6 ul/well in 1536-well tissue culture treated black solid bottom plates using a Multidrop dispenser. After the assay plates were incubated at a 37 C/5% CO2 incubator for 5 hours, 23 nL of compounds dissolved in DMSO, positive and negative controls was transferred to the assay plate by a pintool work station. The plates were incubated at 37 C for 40 hours. The fluorescence intensity were measured at 0h, 8h, 16h, 24h, 32h and 40h time points using ViewLux plate reader during compound treatment.
% is scaled to controls: 0 for no effect and ±100 for the full control effect.

| Structure (SMILES) | cytotoxicity increase |
| --- | --- |
| c1ccc2sc(SN3CCOCC3)nc2c1 | 1.07% [at 35.3 µM] |
| CCO[Si](OCC)(OCC)c1ccccc1 | -14% |
| COc1cc(C(=O)OC(COCCC(C)C)CN2CCOCC2)cc(OC)c1OC (stereo not given) | 0.634% [at 35.3 µM] |
| CC(=O)C1CCCCC1=O (stereo not given) | -1.24% |
| CCOc1c(N2CCOCC2)cnn(C)c1=O | -1.65% [at 35.3 µM] |
| CN1CCN(c2cc3c(nn2)Oc2ccccc2N3C)CC1 | 1.91% [at 15.8 µM] |
| CC(N)C12CC3CC(CC(C3)C1)C2 (stereo not given) | 16.3% [at 35.3 µM] |
| CC1OC1C1CCC2(C)OC2C1 (stereo not given) | 4.19% |
| CCC(C(=O)NC(=O)NC(C)=O)c1ccccc1 (stereo not given) | 1.61% [at 35.3 µM] |
| Cc1ccccc1N=C(N)N=C(N)N | -0.336% |
| CN(C)[C@@H]1C(=O)C(C(=O)NCN2CCCC2)=C(O)[C@@]2(O)C(=O)C3=C(O)c4c(O)cccc4[C@@](C)(O)C3C[C@@H]12 (stereo not given in full) | -15.9% [at 35.3 µM] |
| CCN(Cc1ccccc1)c1ccccc1 | 0.692% |
| Cc1coc2ccccc2c1=O | -8.72% [at 35.3 µM] |
| c1coc(CNc2ncnc3nc[nH]c23)c1 | 0.548% |
| CCOC(=O)c1cnc2c(cnn2CC)c1NN=C(C)C | 9.72% [at 35.3 µM] |
| Cc1ccc(-c2ncc(Cl)cc2-c2ccc(S(C)(=O)=O)cc2)cn1 | 0.84% [at 35.3 µM] |
| CC(C)(C)C(=O)c1ccccc1 | -0.697% |
| CCOC(=O)OC(C)OC1=C(C(=O)Nc2ccccn2)N(C)S(=O)(=O)c2ccccc21 (stereo not given) | -6.14% [at 35.3 µM] |
| CC(C)C(=O)OC(=O)C(C)C | 7.51% |
| CN(C)C(=O)Oc1ccc[n+](C)c1 | -7.7% [at 35.3 µM] |

| Structure (SMILES) | cytotoxicity increase |
| --- | --- |
| CCCCCCCCN1CCCC1=O | -0.769% |
| CCC(C)(CCCC(C)C)OC(C)=O (stereo not given) | 18.7% |
| CCNS(=O)(=O)c1ccc(C)cc1 | 1.69% |
| CC(C)CCCO | -4.53% |
| CC1CCC(CO)CC1 (stereo not given) | 0.263% |
| COC(=O)Nc1ccc(Cl)c(Cl)c1 | -16.1% |
| O=S(=O)(O)c1cccc(S(=O)(=O)O)c1 | 0.949% |
| O=S(=O)(O)c1cccc2c(S(=O)(=O)O)cccc12 | 1.04% |
| CC1=NN(c2cc(S(=O)(=O)O)ccc2Cl)C(=O)C1N=Nc1ccccc1 (stereo not given) | 2.25% |
| CCCCOCCOC(=O)CCCCCCCCC(=O)OCCOCCCC | 1.4% |
| CC12CCC(C(=O)C1=O)C2(C)C (stereo not given) | 0.0003% |
| CC(C)[C@H]1CC[C@@H](C)CC1=O | -0.573% |
| CCCCc1nc(Cl)c(CO)n1Cc1ccc(-c2ccccc2-c2nn[nH]n2)cc1 | -8.41% [at 35.3 µM] |
| CC(C)C1CCC(O)CC1 (stereo not given) | -14.4% |
| O=Cc1cccc(Br)c1 | 0.502% |
| CC(C)(C#N)Nc1nc(Cl)nc(NC2CC2)n1 | 2.22% |
| CC(=O)OCC(=O)[C@@]1(O)[C@H](C)C[C@H]2[C@@H]3CCC4=CC(=O)C=C[C@]4(C)[C@@]3(F)[C@@H](O)C[C@@]21C | 1.65% [at 35.3 µM] |
| NC(N)=NCCN1CCCCCCC1 | -11.3% [at 0.29 µM] |
| O=C1NC(=O)C2CC=CCC12 (stereo not given) | 6.19% |
| CCCc1nn(C)c2c(=O)[nH]c(-c3cc(S(=O)(=O)N4CCN(C)CC4)ccc3OCC)nc12 | -0.55% [at 35.3 µM] |
